Screening results from PubChem BioAssay.
GALK inh – inhibitors of human galactokinase (GALK) | Potency, µM (titrated, usually from 57.5 µM), inactives show at the highest dose activity, negative = inhibition, usual class: inhibitors | 44,000 tested, under 10 active | recombinant GALK, Kinase-Glo ATP luminescence, 1 h;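 further: plate controls were full GALK reaction for no effect and reaction lacking GALK for full effect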
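Luminescent ATP-depletion readout (Kinase-Glo Plus) after 1 h room-temperature incubation of human GALK (5 nM) with galactose 100 µM and ATP 35 µM, pH 8.0 HEPES/Mg2+ buffer; compounds tested in qHTS format.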
HTT prom inh – HTT promoter inhibition; Potency, µM (series often up to 57.5 µM), for inactives: at the highest dose activity change, negative = inhibition, usual class: inhibitors; AID 1508623; HEK293 HTT promoter firefly luciferase reporter, 24 h; 48,000 tested, 0.93% active; further: potency means the concentration at half of the fitted maximal effect; nearly all actives have a fitted effect of over 50% in size
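Firefly luciferase readout (Dual-Glo, 10 min RT) after 24 h, 37 °C compound exposure (final up to 57.5 uM) of HEK293 reporter cells cultured 24 h beforehand; PTC124 at 50 uM final as control inhibitor; activity scaled vehicle 0%, zero RLU -100%.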
OvCa metastasis – blocks SKOV3ip1 adhesion and invasion in omental model; Potency, µM (highest dose often 45.8 µM), inactives show at the top dose activity change, negative = inhibition, most hits filed as inhibitors; 46,000 tested, 0.1% active; SKOV3ip1-GFP adhesion/invasion on 3D omental model, fluorescence; AID 1963576;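 further: potency means the concentration at half of the fitted maximal effect; plate controls were DMSO wells for no effect and tomatine positive control wells for full effect; nearly all actives have a fitted effect of over 65% in size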
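Primary human omental fibroblast/mesothelial 3D culture pre-formed 48 h. SKOV3ip1-GFP cells added with compounds (0.36-46 umol/L), incubated 2 h RT/16 h 37 C, fixed; GFP cells quantified at 488/509 nm.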
TSG101-PTAP inh – inhibitors of HIV-1 PTAP binding to human TSG101, validation. Fluorescence polarization, FITC-PTAP peptide/Tsg101, 20 min. Potency, µM (titrated, usually from 115 µM), hits mostly inhibitors. Q99816. 44,000 tested, under 10 active; further: potency means the concentration at half of the fitted maximal effect; 0% is about no effect
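Fluorescence polarization: Tsg101 binding domain (10 uM final) in 10 mM HEPES pH 7.5, 0.15 M NaCl, 0.01% Tween 20, 3 mM EDTA, 0.1 mM TCEP; compounds pinned; FITC-PTAP peptide 50 nM final; 20 min, r.t.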
HTT-AS act – activates huntingtin-antisense promoter activity. 48,000 tested, 0.24% active. Potency, µM (doses to about 57.5 µM), inactives show top-dose activity change, positive = activation, usual class: activators. HEK293 HTT-AS promoter firefly luciferase reporter, 24 h; response scale: percent change from vehicle, -100% = no light; further: potency means the concentration at half of the fitted maximal effect; nearly all actives have a fitted effect of over 55% in size
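Luminescence was read after Dual-Glo reagent and a 10 min room-temperature incubation. Values were normalized to vehicle (0% activity) and zero RLU (-100% activity). Reporter HEK293 cells had been exposed to compounds (up to 57.5 uM final) for 24 h.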
NTMT1 inhibitor – inhibitors of human N-terminal methyltransferase NTMT1; Q9BV86; NTMT1 MTase-Glo SAH luminescence, purified enzyme; Potency, µM (doses to about 114 µM), for inactives: at the top dose activity change, negative = inhibition, most hits filed as inhibitors; 59,000 tested, 2.5% active;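 further: potency means the concentration at half of the fitted maximal effect; plate controls were DMSO vehicle for no effect and no enzyme for full effect; nearly all actives have a fitted effect of over 65% in size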
Target sequence (Q9BV86 whole entry, looked up): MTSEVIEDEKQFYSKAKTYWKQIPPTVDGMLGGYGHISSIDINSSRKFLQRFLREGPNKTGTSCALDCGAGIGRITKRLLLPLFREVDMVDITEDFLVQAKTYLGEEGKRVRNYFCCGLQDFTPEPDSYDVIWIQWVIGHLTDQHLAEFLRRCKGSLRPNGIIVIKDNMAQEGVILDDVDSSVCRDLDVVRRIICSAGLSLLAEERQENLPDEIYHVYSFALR
Sfp PPTase inh – Sfp PPTase inhibition, chemistry optimization. shares compounds with NTMT1 inhibitor. purified Sfp PPTase enzyme activity, qHTS. Potency, µM (titrated, usually from 114 µM), inactives show at the highest dose activity change, negative = inhibition, usual class: inhibitors. 230 tested, 78% active. AID 540350
HM489 growth – Sfp PPTase inhibitors: growth inhibition of B. subtilis HM489 | B. subtilis HM489 (acpS-) growth, BacTiter-Glo, 5 h | shares compounds with NTMT1 inhibitor | Potency, µM (highest dose often 114 µM), for the others: top-dose activity change, negative = inhibition, hits mostly inhibitors | 220 tested, 50% active
Sfp gel opt – inhibits B. subtilis Sfp PPTase in gel assay; AID 540355; purified Sfp PPTase, gel-based product detection; 220 tested, 54% active; shares compounds with NTMT1 inhibitor; Potency, µM (top dose mostly 250 µM), for the others: at the top dose activity change, negative = inhibition, actives largely listed as inhibitors
Sfp inh gel – confirmation of Bacillus subtilis Sfp PPTase inhibitors; Potency, µM (doses to about 250 µM), for the others: at the top dose activity change, negative = inhibition, actives largely listed as inhibitors; shares compounds with NTMT1 inhibitor; purified Sfp PPTase, gel-based product detection; AID 602362; 45 tested, 90% active
Sfp SAR2 – Sfp phosphopantetheinyl transferase inhibition, SAR round 2; 230 tested, 87% active; shares compounds with NTMT1 inhibitor; AID 602370; Potency, µM (doses to about 57.1 µM), for the others: at the top dose activity change, negative = inhibition, usual class: inhibitors; purified Sfp enzyme, PPTase activity, qHTS
hGST A1-1 inh – counter-screen for Sfp PPTase inhibitors: hGST A1-1 inhibition | Potency, µM (doses to about 114 µM), for the others: top-dose activity change, negative = inhibition, usual class: inhibitors | shares compounds with NTMT1 inhibitor | 55 tested, under 10 active | AID 602391 | hGST A1-1 enzyme activity counter-screen, qHTS
HSD17B4 counter – counter-screen for HPGD inhibitors: human HSD17B4 inhibition; Potency, µM (doses to about 57.1 µM), for the others: top-dose activity change, negative = inhibition, actives largely listed as inhibitors; shares compounds with NTMT1 inhibitor; 230 tested, 10% active; purified HSD17B4, estradiol/NAD+, NADH fluorescence
ALDH1A1 counter – inhibits human ALDH1A1, off-target for HPGD inhibitors; shares compounds with NTMT1 inhibitor; recombinant ALDH1A1, NADH fluorescence, propionaldehyde/NAD+; Potency, µM (top dose mostly 57.1 µM), for the others: at the top dose activity change, negative = inhibition, hits mostly inhibitors; 230 tested, 93% active
Target sequence (P00352 whole entry, looked up): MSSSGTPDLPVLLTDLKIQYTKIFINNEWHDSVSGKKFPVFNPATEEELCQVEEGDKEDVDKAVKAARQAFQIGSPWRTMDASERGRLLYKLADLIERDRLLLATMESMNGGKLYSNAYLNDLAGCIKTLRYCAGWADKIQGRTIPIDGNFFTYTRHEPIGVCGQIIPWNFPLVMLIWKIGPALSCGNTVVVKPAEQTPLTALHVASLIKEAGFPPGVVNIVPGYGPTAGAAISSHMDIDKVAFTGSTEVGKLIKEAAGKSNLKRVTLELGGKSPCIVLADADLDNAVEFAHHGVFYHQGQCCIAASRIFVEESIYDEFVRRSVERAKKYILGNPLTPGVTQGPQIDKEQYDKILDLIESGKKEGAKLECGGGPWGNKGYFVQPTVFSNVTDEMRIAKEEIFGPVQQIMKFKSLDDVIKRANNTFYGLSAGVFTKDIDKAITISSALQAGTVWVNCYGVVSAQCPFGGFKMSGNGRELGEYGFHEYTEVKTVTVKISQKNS
Numbers without * were called inactive; [ ] = remark or other dose. Hits are enriched below; roughly 2.5% of the tested compounds scored in any of these assays. The call rests on the fitted dose curve; in most records, active means well fitted curve in the direction sought with a large enough effect; inconclusive means small, poorly fitted or top-dose-only effect, or another doubt; inactive means no such curve, though single readings can be large; an effect the other way counts as inactive or inconclusive.

How did Nc1ncnc2c1ncn2CCNCCCCCO do in these assays?
NTMT1 inhibitor: 1%[57.5 µM]

What do the screens show for `C=C1CCC2[C@](C)(CCC[C@]2(C)C(=O)O)[C@H]1CC/C(C)=C/C(=O)OC` (some centres not stated)?
NTMT1 inhibitor: 8%[29.8 µM]

How did CC(C)(C)C1CCN(C(=O)n2ncc(C(O)(c3ccccc3)c3ccccc3)n2)CC1 do in these assays?
NTMT1 inhibitor: 4%[57.5 µM]

How did Cc1ccnc(NC(=S)N2CCc3ccccc3C2)c1 do in these assays?
NTMT1 inhibitor: inconclusive; Sfp PPTase inh: 9.4µM*; HM489 growth: 33µM*; Sfp gel opt: 3.2µM*; Sfp SAR2: 1µM*; HSD17B4 counter: 47%; ALDH1A1 counter: 3µM*

What do the screens show for `Cc1ccc(/C=C/c2nc3ccccc3n2S(=O)(=O)c2ccc(Br)cc2)cc1`?
GALK inh: -1%; HTT prom inh: 2%; OvCa metastasis: inactive; TSG101-PTAP inh: inactive; HTT-AS act: inconclusive; NTMT1 inhibitor: inconclusive

How did Cc1ccnc(NC(=S)Nc2cccc(C(F)(F)F)c2)c1 do in these assays?
NTMT1 inhibitor: 0%; Sfp PPTase inh: 10µM*; HM489 growth: 12µM*; Sfp gel opt: 2%; Sfp inh gel: inconclusive; Sfp SAR2: 23µM*; hGST A1-1 inh: 0.21µM*; HSD17B4 counter: -3%; ALDH1A1 counter: 22µM*

How did COC(=O)c1ccc(NC(=O)CN(CCc2ccccc2)S(=O)(=O)c2ccc(OC)cc2)cc1 do in these assays?
GALK inh: 1%; HTT prom inh: inconclusive; OvCa metastasis: 3%; TSG101-PTAP inh: inactive; HTT-AS act: -48%; NTMT1 inhibitor: inconclusive

Results for Cc1ccnc(NC(=O)N2CCN(c3cccc(C(F)(F)F)c3)CC2)c1 ?
NTMT1 inhibitor: 2%; Sfp PPTase inh: 0%; HM489 growth: inconclusive; Sfp gel opt: -5%; Sfp SAR2: -24%; HSD17B4 counter: -14%; ALDH1A1 counter: 11µM*

Results for Cc1cc(NC(=O)c2csc(NC(=O)Cc3ccc(Cl)c(Cl)c3)n2)no1 ?
NTMT1 inhibitor: 12%

How did Cc1ccnc(NC(=S)NC2CCN(c3cccc(C(F)(F)F)c3)CC2)c1 do in these assays?
Sfp PPTase inh: inconclusive; HM489 growth: inconclusive; Sfp gel opt: inconclusive; Sfp SAR2: inconclusive; HSD17B4 counter: 24µM*; ALDH1A1 counter: 19µM*

Results for Cc1ccnc(NC(=S)N2CC3CN(c4cccc(C(F)(F)F)c4)CC3C2)c1 (configuration not stated) ?
NTMT1 inhibitor: inconclusive; Sfp PPTase inh: 3.7µM*; HM489 growth: 5.9µM*; Sfp gel opt: 4.8µM*; Sfp inh gel: 1.7µM*; Sfp SAR2: 0.73µM*; hGST A1-1 inh: inconclusive; HSD17B4 counter: -17%; ALDH1A1 counter: 7.6µM*

What do the screens show for `O=C(c1ccc2c(c1)ncn2-c1cccc(C(F)(F)F)c1)N1CCCCC1`?
NTMT1 inhibitor: 0%[57.5 µM]; HSD17B4 counter: -12%; ALDH1A1 counter: inconclusive

Results for Cc1ccnc(NC(=S)NC2CN(c3cccc(C(F)(F)F)c3)C2)c1 ?
NTMT1 inhibitor: -2%[57.5 µM]; Sfp PPTase inh: inconclusive; HM489 growth: 37µM*; Sfp gel opt: 13%; Sfp SAR2: inconclusive; HSD17B4 counter: 18%; ALDH1A1 counter: -25%

Results for Cc1ccnc(NC(=S)N[C@@H]2CCN(c3cccc(C(F)(F)F)c3)C2)c1 ?
NTMT1 inhibitor: 16%; Sfp PPTase inh: inconclusive; HM489 growth: inconclusive; Sfp gel opt: 19%; Sfp inh gel: 0%; Sfp SAR2: inconclusive; hGST A1-1 inh: inconclusive; HSD17B4 counter: 9%; ALDH1A1 counter: 24µM*
